Measured values from PubChem BioAssay AID1619 (SRMLSC, 2009).
The whole screen tested about 220,000 compounds, of which about 830 (0.38%) were called active.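 How the source made its calls: active means compound inhibiting the enzyme by more than half at any dose during confirmatory dose-response retesting; inconclusive means strong single-dose inhibitors picked by rank but not retested; inactive means the rest.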 The list is a sample of the results. Entries with a potency or affinity are not part of this list.

Target: Leucine aminopeptidase (Plasmodium falciparum (isolate 3D7)) (UniProt Q8IL11)
Assay: P. falciparum M17LAP inhibitors, primary screen, biochemical, fluorogenic H-Leu-NHMec substrate, 1536-well (AID 1619);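 further: plate controls were full reaction with DMSO carrier for no effect and no enzyme background for full effect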
Settings: recombinant M17LAP, H-Leu-NHMec fluorogenic kinetic assay; at 30 µM; active compounds read high

Leucine aminopeptidase (Plasmodium falciparum (isolate 3D7)), sequence (Q8IL11 whole entry, looked up): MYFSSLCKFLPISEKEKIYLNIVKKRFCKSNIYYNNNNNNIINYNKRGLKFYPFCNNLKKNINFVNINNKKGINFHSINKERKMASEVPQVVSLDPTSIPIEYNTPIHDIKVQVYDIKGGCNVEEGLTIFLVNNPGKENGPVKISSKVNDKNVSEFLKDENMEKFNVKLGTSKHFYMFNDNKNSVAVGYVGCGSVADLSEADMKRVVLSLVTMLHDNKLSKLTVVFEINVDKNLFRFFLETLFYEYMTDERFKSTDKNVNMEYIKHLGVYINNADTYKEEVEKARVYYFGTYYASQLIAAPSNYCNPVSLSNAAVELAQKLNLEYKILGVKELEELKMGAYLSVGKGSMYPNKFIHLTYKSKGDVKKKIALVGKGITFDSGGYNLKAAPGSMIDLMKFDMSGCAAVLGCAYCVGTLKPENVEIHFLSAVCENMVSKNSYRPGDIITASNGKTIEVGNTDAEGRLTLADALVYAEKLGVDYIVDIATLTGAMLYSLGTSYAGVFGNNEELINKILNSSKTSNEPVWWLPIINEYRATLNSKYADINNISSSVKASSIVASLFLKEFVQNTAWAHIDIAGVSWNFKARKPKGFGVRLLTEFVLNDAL

inhibition, inactive:
COc1ccc2c(c1)c(C(=O)N/N=C/c1cccc(O)c1)c(C)n2C 11.1%
COc1ccc2c(c1)c(C(=O)N/N=C/c1ccc(OC)c(OC)c1)c(C)n2C -4.74%
COCCNC(=O)CN(c1ccccc1OC)S(C)(=O)=O 6.69%
CC(=O)Nc1ccc(NC(=O)/C=C/c2ccccc2)cc1 -5.95%
COc1cccc(OCCCCN2CC(C)OC(C)C2)c1 (stereo not drawn) 8.69%
O=C1OCCC1Sc1nc2cc(Cl)ccc2s1 (stereo not drawn) 11.7%
CSc1nc2cc(Cl)ccc2s1 -8.15%
Cc1cc(C(F)(F)F)nc(SCC(=O)NC2CC3CCC2C3)n1 (stereo not drawn) 4.48%
Cc1ccccc1NC(C)C(=O)N/N=C/c1ccccc1OCc1cccc(Br)c1 (stereo not drawn) -0.47%
O=C(N/N=C/c1cccc(O)c1)c1ccc(COc2cccc3cccnc23)cc1 3.53%
COc1ccc(NC(C)C(=O)N/N=C/c2ccccc2OCc2cccc(Br)c2)cc1 (stereo not drawn) 3.79%
CC(Nc1ccc(Br)cc1)C(=O)N/N=C/c1ccccc1OCc1ccccc1 (stereo not drawn) -9.93%
COc1cccc(/C=N/NC(=S)Nc2cccc(C(=O)O)c2)c1O 44.2%
O=C(N/N=C/c1ccncc1)c1ccc(COc2cccc3cccnc23)cc1 8.86%
CC1(C)CC2CC(C)(CN2/C=C2/CCCCC2=O)C1 (stereo not drawn) 16.8%
CCC1S/C(=N/N=C/c2ccco2)N(c2ccc(F)cc2)C1=O (stereo not drawn) 5.93%
O=[N+]([O-])c1cccc2ccc(/C=C/c3ccc(C(F)(F)F)cc3)nc12 5.36%
Cc1cc(N=Cc2c(O)n(-c3ccc(C)c(C)c3)c(=O)c3ccccc23)no1 -34.1%
COc1ccc(OCC(=O)OC(C)CN2CCOCC2)cc1 (stereo not drawn) 4.55%
COc1cccc(CC(=O)n2nc(N)c3cc4ccc(OC)cc4nc32)c1 -8.98%
O=C(CCC(=O)N1CCN(S(=O)(=O)c2ccc(Cl)cc2)CC1)Nc1ccc2ccccc2c1 -4.1%
CCc1ccc(C2NC(=S)NC3=C2C(=O)CC(C)(C)C3)cc1 (stereo not drawn) -1.26%
CCOC(=O)c1c(C)[nH]c(C(=O)/C(C#N)=C/c2ccc(OC)c(OC)c2)c1C 9.47%
CC(C)NC(=O)COC(=O)c1ccc(S(=O)(=O)N2CCCC2)cc1 -2.13%
CCCS(=O)(=O)N1CCN(S(=O)(=O)c2ccccc2)CC1 -6.24%
O=C(CCC(=O)N(CC(=O)NC1CCCCC1)c1ccc2c(c1)OCCO2)Nc1ccccn1 9.63%
O=C(CSc1nnc(Nc2ccccc2F)s1)c1cc2ccccc2o1 32.5%
COc1ccc(Nc2nnc(SCC(=O)c3cc4ccccc4o3)s2)cc1 4.36%
O=S(=O)(c1ccccc1)N1CCN(c2nc(-c3cccs3)nc3ccccc23)CC1 4.27%
CC(C)CC(NC(=O)c1cccs1)c1nnc(SCc2ccc(Cl)c(Cl)c2)n1C (stereo not drawn) 4.91%
C/C=C/C(=O)OCC(=O)Nc1ccc(SC(F)F)cc1 -1.79%
Cc1nn(-c2ccccc2)c(N2CCCC2)c1/C=C1\N=C(c2ccccc2)OC1=O 2.36%
COC(=O)c1ccccc1NC(=O)C1CC=CCC1C(=O)O (stereo not drawn) 29.7%
O=C(O)C1CCCCC1C(=O)Nc1ccc(F)cc1F (stereo not drawn) 41.3%
Cc1ccc(Cl)cc1NC(=O)C1CCCCC1C(=O)O (stereo not drawn) 10.3%
O=C(O)C1CCCCC1C(=O)Nc1cccc2ccccc12 (stereo not drawn) 39.5%
O=C(CCC(=O)Nc1ccc(Cl)cc1Cl)NNC(=O)[C@@H]1CCCC[C@@H]1C(=O)O -2.95%
O=C(O)C1CC=CCC1C(=O)Nc1ccccc1C(=O)N1CCN(c2ccc(Cl)cc2)CC1 (stereo not drawn) 56.6%
O=C(O)C1CCCCC1C(=O)Nc1ccccc1Cl (stereo not drawn) 43.9%
Cc1ccc(F)c(NC(=O)C2CCCCC2C(=O)O)c1 (stereo not drawn) 4.08%
COc1ccc(C(=O)Nc2cccc(-c3nc4ncccc4o3)c2C)cc1OC 2.86%
COc1ccc(Cn2c(CCC(=O)Nc3ccc(C)cc3)nc3cccnc32)cc1 -4.5%
CCOC(=O)C(C(=O)OCC)C1CS(=O)(=O)CC1C(C(=O)OCC)C(=O)OCC (stereo not drawn) 17%
COc1ccc(CCNC(=O)CC2Nc3ccccc3NC2=O)cc1 (stereo not drawn) 3.68%
COc1ccccc1NC(=O)NCc1ccco1 4.76%
Cc1cc(=O)[nH]c(SCC(=O)Nc2ccc(Br)cn2)n1 19.5%
O=C(O)C1=C(C(=O)Nc2cc(C(F)(F)F)ccc2Cl)CCCC1 8.32%
O=C(NNC(=O)[C@H]1CC=CC[C@H]1C(=O)O)c1ccc(Cl)cc1Cl 0.37%
O=C(O)C1CC=CCC1C(=O)NNc1c(Cl)cc(Cl)cc1Cl (stereo not drawn) 3.9%
O=C(CNC1CC1)Nc1cc(C(F)(F)F)ccc1Cl 1.31%
CCOC(=O)c1cnc2c(OC)cccc2c1Nc1ccc2c(c1)OCCO2 2.45%
O=C(Nc1nc2cc3c(cc2s1)OCCO3)c1ccc(N2C(=O)CCC2=O)cc1 0.52%
O=C(O)c1cc2c(cc1Br)OCCCO2 -43.7%
COc1ccc(OC)c(NC(=O)c2cccnc2Sc2ccccc2)c1 -17.3%
CC1CC(C)CN(CCOc2ccc(Br)cc2)C1 (stereo not drawn) -2.12%
CC(C)(C)C(=O)N1CCC[C@H]1C(O)(c1ccccc1)c1ccccc1 -4.15%
OC(CNCc1ccccn1)c1ccccc1 (stereo not drawn) -7.85%
COc1cccc(NC2=CC(=O)CC(C)(C)C2)c1 -33.9%
COC(=O)C1=C(Nc2cc(Cl)cc(Cl)c2)CSC1 5.27%
S=c1[nH]nc(Nc2ccc(Cl)cc2)s1 11.5%
Clc1cc(Cl)cc(Nc2ncnc(-n3cccc3)n2)c1 12.9%
Clc1ccc(Nc2ccc(Cl)nn2)cc1 -4.12%
CCc1nc2c(c(=O)c3ccccc3n2C)c(=O)n1C1CCCCCC1 11%
O=C(Nc1ccncc1)c1cccc2ccccc12 7%
Cc1nc(NC(=O)Nc2ccc(Cl)cc2)sc1C 2.28%
N#CC(C#N)=C1C=C2C=C(N3CCCCCC3)CCC2CC1 (stereo not drawn) 10.6%
N#CC(C#N)=C1C=C2C=C(N3CCCCC3)CCC2CC1 (stereo not drawn) 0.1%
O=C1c2ccccc2C(=O)c2cc(S(=O)(=O)Nc3ccccc3)ccc21 9.48%
O=C(Nc1ccc(Cl)cc1)OCc1cn(-c2ccccc2)nn1 6.64%
Cc1ccccc1-c1n[nH]c(=S)n1/N=C/c1c(C)nn(-c2ccccc2)c1C 6.29%
Cc1nn(-c2ccccc2)c(C)c1/C=N/O 4.53%
CCOc1ccc(Oc2c(/C=N/NC(N)=O)c(C)nn2-c2ccccc2)cc1 3.82%
CCSc1nnc(-c2cc(Br)ccc2N=Cc2c(C)[nH]n(-c3ccccc3)c2=O)c(=O)[nH]1 0.47%
C=CCSc1nnc(-c2ccccc2N=Cc2c(C)[nH]n(-c3ccccc3)c2=O)c(=O)[nH]1 56.2%
Cc1nn(-c2ccccc2)c(C)c1/C=N/n1c(-c2ccccc2Br)n[nH]c1=S -1.13%
CC(C)[C@H](NC(=O)[C@H](CCCN=C(N)N)NC(=O)NC(Cc1ccccc1)C(=O)O)C(=O)NC(C=O)CCCN=C(N)N (stereo partly drawn) 6.32%
O=c1[nH]c(-c2ccc3c(c2)OCO3)nc2c1sc(=S)n2-c1ccccc1 -0.6%
Cc1cc(C(=O)O)ccc1-c1ccc(/C=C2\NC(=O)N(Cc3ccc(F)cc3)C2=O)o1 0.19%
Cc1ccc(CN2C(=O)N/C(=C\c3ccc(-c4ccc(C(=O)O)cc4C)o3)C2=O)cc1 4.73%
Nc1cnc(CNc2ccccc2Cl)cn1 4.54%
CCn1c(N2CCN(S(=O)(=O)c3ccc(F)cc3)CC2)nc2ccccc21 2.95%
CC(=O)Nc1ccc(NC(=O)COC(=O)c2n[nH]c3ccccc23)cc1 2.47%
Nc1nonc1-c1nc2ccccc2n1CC(=O)N/N=C\c1ccc(-c2ccc(Cl)cc2)o1 3.34%
Nc1nonc1-c1nc2ccccc2n1CC(=O)N/N=C/c1ccc(-c2cccc(C(=O)O)c2)o1 31.4%
COc1cccc(C(=O)COC(=O)C(C)N2C(=O)C3C4C=CC(C4)C3C2=O)c1 (stereo not drawn) 4%
CC1CCc2nc(NCCO)nc(C(F)(F)F)c2C1 (stereo not drawn) 7.69%
COc1ccccc1CCc1nnc(CCC(=O)N(C)Cc2ccncc2C)o1 -1.17%
Cc1ccc2oc(=S)n(C)c2c1 3.68%
O=C(CSc1nnc(-c2ccc(O)cc2)n1Cc1ccco1)c1ccccc1 5.35%
CCOC(=O)c1c(NC(=S)Nc2ccccc2)sc(C)c1C 26.5%
CCOC(=O)c1c(NC(=S)Nc2ccc(Cl)cc2)sc(C)c1C 12.6%
CCOC(=O)c1c(NC(=S)Nc2ccc(F)cc2)sc2c1CCC2 6.14%
NC(=O)c1c(NC(=S)Nc2ccccc2)sc2c1CCCC2 16.9%
OCCN1CCN(c2nc(-c3ccccc3)nc3c2oc2ccccc23)CC1 7.26%
CNC(=O)N(C1=NCC(C)(C)S1)c1ccc(F)c(Cl)c1 -9.97%
O/N=C/c1ccc(OCc2ccccc2)c(Cl)c1 13.4%
O/N=C/c1ccc(OCc2ccccc2)c(Br)c1 6.58%
COc1cc(/C=N/Nc2ccccc2)ccc1OC(=O)c1cccs1 1.12%
CSc1ccc(/C=N/Nc2ccc(Cl)c(C(=O)O)c2)cc1 12.6%
O=C(O)c1cc(N/N=C/c2ccncc2)ccc1Cl 18.2%
COc1cc(/C=N/Nc2cccc(C)c2)ccc1OC(=O)c1ccco1 -4.8%
COc1cc(/C=N/Nc2ccc3ccccc3c2)ccc1OC(=O)c1ccco1 0.98%
COc1cc(/C=N/Nc2ccc(Cl)cc2)ccc1OC(=O)c1cccs1 4.49%
